# Measurements: PubChem BioAssay (NCATS)
# Results filed as inconclusive are left out. Calls of active or inactive are those of the source. Calls come from the whole dose curve; as a rule, active = well fitted inhibition curve with a large enough effect; inconclusive = small, poorly fitted or top-dose-only effect, or effect the other way; inactive = flat fitted curve, though single readings scatter.
# Target: ATP-dependent 6-phosphofructokinase (Trypanosoma brucei brucei) (UniProt O15648)
# Assay: qHTS Assay to Find Inhibitors of T. brucei phosphofructokinase: hit validation (AID 492961);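 note: luminescence reports ADP formed as PFK phosphorylates fructose-6-phosphate with ATP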
# Settings: T. brucei PFK, ADP-Glo luminescence; series mostly up to 51.4 µM
# Method in brief: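 In this biochemical qHTS validation, titrated compounds were tested against 1.25 nM PFK with 0.1 mM ATP and 0.5 mM F6P. Percent activity came from controls lacking or containing enzyme.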
# Sequence of ATP-dependent 6-phosphofructokinase (Trypanosoma brucei brucei) (O15648 whole entry, looked up): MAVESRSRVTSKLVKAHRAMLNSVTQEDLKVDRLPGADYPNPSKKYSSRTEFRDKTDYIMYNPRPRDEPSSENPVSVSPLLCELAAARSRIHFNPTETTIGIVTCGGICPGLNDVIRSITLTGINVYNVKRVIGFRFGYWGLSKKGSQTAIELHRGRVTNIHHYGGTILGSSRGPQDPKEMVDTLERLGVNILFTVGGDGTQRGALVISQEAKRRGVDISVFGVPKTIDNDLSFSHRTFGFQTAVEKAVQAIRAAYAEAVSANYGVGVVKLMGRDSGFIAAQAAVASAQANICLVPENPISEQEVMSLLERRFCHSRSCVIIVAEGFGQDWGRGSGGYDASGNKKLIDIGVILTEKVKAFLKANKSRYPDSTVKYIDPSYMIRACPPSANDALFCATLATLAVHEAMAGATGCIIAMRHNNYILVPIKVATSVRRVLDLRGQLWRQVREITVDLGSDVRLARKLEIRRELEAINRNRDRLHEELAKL
row,Structure (SMILES),outcome
1,CCCCCC(C)N (stereo not drawn),inactive
2,CC(N)CCCC(C)(C)O (stereo not drawn),inactive
3,NC(N)=NS(=O)(=O)c1ccc(N)cc1,inactive
4,CC(C)=CCC/C(C)=C/CO,inactive
5,COc1ccc(C(=O)NCc2ccc(OCCN(C)C)cc2)cc1OC,inactive
6,Cc1cc(OI)c(C(C)C)cc1-c1cc(C(C)C)c(OI)cc1C,inactive
7,CN1C[C@@H]2C[C@H]1CN2c1cc2c(cc1F)c(=O)c(C(=O)O)cn2C1CC1,inactive
8,O=S1(=O)OC(c2ccc(O)cc2)(c2ccc(O)cc2)c2ccccc21,inactive
9,Nc1ncnc(Nc2ccccc2)n1,inactive
10,CCN(CC)CCc1nc(-c2ccccc2)no1,inactive
11,O=C(NCN1CCOCC1)c1cnccn1,inactive
12,COc1ccccc1OC(=O)Oc1ccccc1OC,inactive
13,NNC(=O)CP(=O)(c1ccccc1)c1ccccc1,inactive
14,C[C@@H](N)C(=O)O,inactive
15,NS(=O)(=O)c1cc(-c2nn[nH]n2)c(NCc2cccs2)cc1Cl,inactive
16,CCCCCCCC(=O)OCC(O)CO (stereo not drawn),inactive
17,CC(C(=O)O)c1ccc2c(c1)Cc1cccnc1O2 (stereo not drawn),inactive
18,Cc1c(NC(C)C)c(=O)n(-c2ccccc2)n1C,inactive
19,CC(C)c1cc2c(cc1S(=O)(=O)O)[C@@]1(C)CCC[C@@](C)(C(=O)O)[C@@H]1CC2,inactive
20,COc1ccc(C(=O)N2CCN(CC(=O)N3CCOCC3)CC2)cc1,inactive
21,Nc1ccc(C(=O)Oc2ccccc2)c(O)c1,inactive
22,CC1CCN(CCCC(=O)c2ccc(F)cc2)CC1,inactive
23,CC(=O)N[C@@H](Cc1ccc(O)cc1)C(=O)O,inactive
